# Shown are actives, neighbours in structure and some others; about 10% of the full set was active somewhere.
# HEK cytotox: cytotoxic compounds in HEK 293 cells; HEK 293 viability, ATP luminescence (CellTiter-Glo), 48-72 h; Potency, µM (top dose mostly 115 µM), inactives show at the top dose activity change, negative = cytotoxicity, most hits filed as inhibitors; 6.6% of 94,000 active; note: nearly all actives have a fitted effect of over 60% in size
#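 HEK 293 seeded at 250 cells/well receive compound via pintool. After 48 or 72 hr at 37 degree Celsius, 5% CO2 and 95% humidity, CellTiter-Glo is dispensed and luminescence read following 10 min at room temperature.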
# GPT2 inhibitor: inhibitors of human GPT2 alanine aminotransferase. Q8TD30. Recombinant GPT2, coupled pyruvate oxidase/HRP Amplex Red fluorescence. Potency, µM (series often up to 57.7 µM), inactives show top-dose activity change, negative = inhibition, most hits filed as inhibitors. 0.25% of 100,000 active. AID 1671188; note: nearly all actives have a fitted effect of over 60% in size
#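 Fluorescence of coupled pyruvate oxidase/HRP/Amplex Red system (50uM Amplex, 30 min, dark) reports pyruvate formed by GPT2. Enzyme reaction: 10ng/uL GPT2, 2mM L-alanine, 250uM a-KG, 30 min room temperature, pH 7.5; 50uM AOA control.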
# NIH3T3 tox: kills NIH 3T3 cells | NIH 3T3 viability, CellTiter-Glo ATP luminescence, 48-72 h | Potency, µM (top dose mostly 96.7 µM), for inactives: at the top dose activity change, negative = cytotoxicity, usual class: inhibitors | 4.3% of 94,000 active; note: nearly all actives have a fitted effect of over 55% in size
#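 Luminescent ATP readout (CellTiter-Glo, 10 min RT) after 48 or 72 hr compound exposure of NIH 3T3 cells seeded at 400 cells/well in 1536-well format; quantitative HTS.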
# hNpr1 antagonist: blocks ANP-stimulated signaling of human Npr1 receptor. 1.6% of 76,000 active. AID 1347048. HEK293 hNpr1 GloSensor cGMP, ANP-stimulated luminescence. Potency, µM (series often up to 46.3 µM), inactives show top-dose activity change, negative = inhibition, most hits filed as inhibitors; calls by dose curve; note: nearly all actives have a fitted effect of over 60% in size
#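 HEK293 cells stably expressing human Npr1 and cGMP GloSensor pGS-40F, loaded 2 h with 2% GloSensor reagent, given compound 30 min at room temperature. Luminescence read before and 20 min after 0.1 nM hNppA.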
# FLuc inh: inhibitors of firefly (Photinus pyralis) luciferase. purified P. pyralis luciferase, luminescence, biochemical. Potency, µM (titrated, usually from 115 µM), hits mostly inhibitors. 2.5% of 76,000 active. AID 1347043; note: nearly all actives have a fitted effect of over 65% in size
# Target sequence (P08659 whole entry, looked up): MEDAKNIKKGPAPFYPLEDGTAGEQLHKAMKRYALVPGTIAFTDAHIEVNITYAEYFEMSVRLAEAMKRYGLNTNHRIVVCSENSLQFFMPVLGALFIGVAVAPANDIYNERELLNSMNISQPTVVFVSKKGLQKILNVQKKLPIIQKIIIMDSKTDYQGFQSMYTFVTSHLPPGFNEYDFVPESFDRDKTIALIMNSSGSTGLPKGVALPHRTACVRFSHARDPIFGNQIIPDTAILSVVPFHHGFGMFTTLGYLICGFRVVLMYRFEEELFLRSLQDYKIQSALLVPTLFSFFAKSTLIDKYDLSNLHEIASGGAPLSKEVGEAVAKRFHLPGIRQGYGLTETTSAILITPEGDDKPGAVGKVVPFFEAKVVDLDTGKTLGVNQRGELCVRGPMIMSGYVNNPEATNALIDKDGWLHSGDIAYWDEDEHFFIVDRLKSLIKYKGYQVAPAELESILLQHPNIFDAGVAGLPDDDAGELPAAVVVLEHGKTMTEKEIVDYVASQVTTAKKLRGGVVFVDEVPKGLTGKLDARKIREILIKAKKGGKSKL
#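 Luminescence read by CCD imager after adding enzyme (10nM final) to wells holding compound, titrated in qHTS. Substrates 10uM each D-luciferin and ATP; buffer 50mM Tris acetate pH 7.5, 10mM Mg acetate, Tween-20, BSA.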
# * hit, by the source's call; i = inactive; ? = inconclusive; nt = no result given; [ ] = remark or other dose. Unless noted, calls come from the whole dose curve; as a rule, active = well fitted curve in the direction sought with a large enough effect; inconclusive = small, poorly fitted or top-dose-only effect, or another doubt; inactive = no such curve, though single readings can be large; an effect the other way counts as inactive or inconclusive. % is set by controls: 0 for no effect and ±100 for the full control effect; potency is the fitted concentration of half-maximal effect.
SMILES,HEK cytotox,GPT2 inhibitor,NIH3T3 tox,hNpr1 antagonist,FLuc inh
COc1ccc(F)cc1-c1ccc(CN2CCC(NC(=O)Nc3ccccc3)C2)cc1 (configuration not stated),20µM*,nt,13µM*,nt,nt
Cn1nc(C(=O)N2CCCN(S(=O)(=O)c3ccccc3)CCC(=O)NCC2)c2ccccc21,-17%,i,-18%,-3%,i
O=C(NCc1cccc(F)c1)C1CCN(Cc2ccccc2-c2ccccc2F)CC1,40µM*,nt,?,nt,nt
Cc1ncccc1C(=O)N1CCCCCC1c1nnc(-c2ccccc2)o1 (configuration not stated),-13%,i,-13%,nt,nt
CCc1ccc(CNC(=O)c2nnn3cc(C)[nH]c(=O)c23)cc1,-29%,i,35µM*,-30%,i
CN(C)c1nc(NCCN2CCOC2=O)ncc1F,-14%,-2%,-4%,-4%,i
COCCN1Cc2ccc(NCc3ccccc3)nc2C(C)(C(=O)NCc2ccccc2)C1 (configuration not stated),50µM*,-7%,45µM*,-10%,i
COc1ccccc1Nc1ccnc(N2CCC(NC(=O)c3cccc(Cl)c3)CC2)n1,?,-1%,?,nt,nt
Cn1ncc2c(C(=O)NCc3cccc(C(F)(F)F)c3)cc(-c3ccsc3)nc21,28µM*,i,?,nt,nt
CCC1Oc2ccc(NC(=O)c3ccccc3F)cc2CN(Cc2ccccc2F)C1=O (configuration not stated),?,i,?,-3%,i
CCn1cc(-c2ccc(Cl)cc2)cc1C(=O)NCC(=O)OC,-33%,-3%,?,2%,40µM*
Cc1ccccc1C(=O)N1CCN(c2cc(-c3cccs3)[nH]n2)CC1,?,3%,?,-4%,i
CC1(c2ccccc2)N(Cc2ccccc2F)C(=O)OC12CCN(C(=O)c1cccc(C#N)c1)CC2 (configuration not stated),-13%,-13%,7.1µM*,2%,i
Cc1ccc2nc(C(C)NC(=O)c3cnc(-c4ccccn4)[nH]c3=O)[nH]c2c1 (configuration not stated),25µM*,?,?,-1%,i
COc1cc(CN2CCCC(COc3ccccc3C(=O)NC(C)C)C2)ccc1O (configuration not stated),?,i,-28%,nt,nt
CN(C)c1cc(=O)c2ccnc(Nc3cccnc3)c2o1,i,-8%[88.5 µM],79µM*,2%[70.6 µM],i
CN1CCC(Nc2nccc3c(=O)cc(N(C)c4ccccc4)oc23)CC1,-10%[172 µM],5%[88.5 µM],?,-3%[70.6 µM],i
O=C(NC1CCN(c2nccc(Nc3ccccc3F)n2)CC1)c1ccccc1,?,i,?,nt,nt
COc1ccccc1-c1[nH]ncc1CN1CCCCCNC(=O)CC1c1ccccc1 (configuration not stated),?,-23%,?,-15%,i
COc1ccc(F)cc1-c1cccc(C(=O)NCCNC(=O)c2ccc(C)cc2)c1,?,i,-32%,nt,nt
CN1c2cc(C(=O)Nc3ccc(Br)cc3)ccc2C(=O)N2CCCCCC21 (configuration not stated),35µM*,i,?,-28%,?
O=C(C1CCCCc2nnc(-c3ccccc3)n21)N1CCCC1 (configuration not stated),2%,1%,-9%,nt,nt
CNC(=O)c1ccc(CNc2nc(CCN)nc3sc(C)c(C)c23)o1,50µM*,-5%,?,-18%,i
CCCc1cc(N2CCC(NCCOC(C)C)CC2)nc(C)n1,-10%,-8%,-4%,7%,i
COc1cccc(CN2Cc3nc(-c4cc(Cl)ccc4OC)ccc3OCC2=O)c1,100µM*,4%[88.5 µM],?,-1%[70.6 µM],i
Cc1nc(CNC(=O)CC2C(=O)NCCN2Cc2ccccn2)n[nH]1 (configuration not stated),-25%,i[11.5 µM],?,1%,i
Cc1ccc(CNC(=O)c2ccc(-c3ccc(N4CCCCC4)nc3)cc2)o1,?,-8%,-10%,-15%,14µM*

# Screening data as filed in PubChem.
